Assay outcomes (PubChem)
Many of the other results were omitted from the sample, so hits are more common in it than they were.
Casp7 inh – allosteric or competitive inhibitors of human caspase-7. P55210. recombinant caspase-7, Ac-DEVD-AFC fluorescence rate. Potency, µM (titrated, usually from 57.5 µM), for inactives: at the top dose activity change, negative = inhibition, usual class: inhibitors. actives 0.02% (n = 75,000). AID 889; active = well fitted inhibition curve with a large enough effect in the main read-out, with a control signal flat, not every such curve was filed as active; inconclusive = small, poorly fitted or top-dose-only effect, or a change in a side signal; note: % of control where 0% means no effect
Target sequence (P55210 24-198 limits assumed): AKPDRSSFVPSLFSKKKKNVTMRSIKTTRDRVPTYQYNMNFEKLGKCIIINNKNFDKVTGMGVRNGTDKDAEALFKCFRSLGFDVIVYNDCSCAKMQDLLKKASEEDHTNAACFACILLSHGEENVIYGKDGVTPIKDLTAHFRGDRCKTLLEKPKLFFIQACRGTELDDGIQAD
Target sequence (P55210 207-303 limits assumed): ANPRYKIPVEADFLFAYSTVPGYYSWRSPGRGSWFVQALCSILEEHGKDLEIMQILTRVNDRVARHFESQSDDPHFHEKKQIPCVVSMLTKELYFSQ
Casp1 inh – blocks human caspase-1 allosterically or competitively; P29466; Caspase-1 enzyme, Ac-WEHD-AFC fluorogenic rate; Potency, µM (titrated, usually from 57.5 µM), for the others: top-dose activity change, negative = inhibition, hits mostly inhibitors; actives 0.03% (n = 75,000);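 note: plate controls were vehicle for no effect and no substrate for full effect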
USP2a inh – blocks human ubiquitin-specific protease USP2a. O75604. USP2a enzymatic assay, qHTS inhibition. Potency, µM (top dose mostly 38.3 µM), for the others: at the top dose activity change, negative = inhibition, hits mostly inhibitors. actives 0.1% (n = 60,000); note: nearly all actives have a fitted effect of over 60% in size
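Inhibition is measured in a cell-free coupled assay with 20 nM USP2 core, 20 nM Ub-PLA2 and 20 uM NBD C6-HPC, 2.5 h incubation. Activity normalized to NEM control.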
ALOX15B inhib – blocks human 15-lipoxygenase 2 activity. O15296. purified 15hLO-2, xylenol orange hydroperoxide absorbance. Potency, µM (doses to about 57.1 µM), inactives show at the highest dose activity change, negative = inhibition, most hits filed as inhibitors. actives 0.56% (n = 110,000); note: % is set by controls: 0 for no effect and ±100 for the full control effect; nearly all actives have a fitted effect of over 60% in size
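Enzyme 50 nM, AA 45 uM, 25 mM Hepes pH 7.5 + 0.01% Triton X-100; cpd preinc 15 min RT, rxn 90 min RT; stop/detect with 200 uM XO + 300 uM Fe(II) in 50 mM H2SO4, 30 min; A573/A405.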
ALOX15 inhib – blocks human 15-lipoxygenase activity | AID 887 | P16050 | actives 1.4% (n = 74,000) | Potency, µM (series often up to 57.1 µM), for the others: at the highest dose activity change, negative = inhibition, usual class: inhibitors | purified 15hLO-1, xylenol orange hydroperoxide absorbance; note: % is set by controls: 0 for no effect and ±100 for the full control effect; nearly all actives have a fitted effect of over 55% in size
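40 nM 15hLO-1 + cpd, 15 min RT; start w/ 50 uM AA (final), 6 min RT; stop/detect w/ 200 uM XO + 300 uM Fe(II) in 50 mM H2SO4, 30 min; A573/A405. Buffer 25 mM Hepes pH 7.5, 0.01% Triton X-100. No-enzyme wells as negative control.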
* = called active by the depositor; ? = inconclusive; nt = no result given; [ ] = dose if it differs, or a comment. Unless noted, calls come from the whole dose curve; as a rule, active = well fitted curve in the direction sought with a large enough effect; inconclusive = small, poorly fitted or top-dose-only effect, or another doubt; inactive = no such curve, though single readings can be large; an effect the other way counts as inactive or inconclusive. Potency is the fitted concentration of half-maximal effect.

SMILES	Casp7 inh	Casp1 inh	USP2a inh	ALOX15B inhib	ALOX15 inhib
COc1ccc2c(c1O)-c1cccc3c1[C@H](C2)N(C)CC3	2%	0%	-2%	14%	-5%
CC(C)(C)NC[C@H](O)c1ccccc1Cl	1%	1%	-3%	3%	8%
N#C/C(=C\c1ccc(O)c(O)c1)C(=O)NCCCNC(=O)/C(C#N)=C/c1ccc(O)c(O)c1	1%	1%	-14%	-16%	3.2µM*
Nc1ccc([As](=O)(O)O)cc1	-2%	2%	nt	nt	-4%
COc1cccc2c1C(=O)c1c(O)c3c(c(O)c1C2=O)C[C@](O)(/C(C)=N\O)C[C@@H]3O[C@H]1C[C@H](N)[C@@H](O)[C@H](C)O1	-4%[11.5 µM]	-1%[11.5 µM]	nt	20%[11.4 µM]	10%[11.4 µM]
C=CCc1cc(OC)c2c(c1OC)OCO2	1%	-2%	-20%	10%	4µM*
CN(C)Cc1c[nH]c2ccccc12	2%	1%	8%[17.1 µM]	-2%	3%[25.6 µM]
CCCN1CCc2cccc3c2[C@@H]1Cc1ccc(O)c(O)c1-3	-2%	-2%	3%	?	?
O=C1C(Cl)=C(N2CCCCCC2)C(=O)N1c1ccccc1	-11%	-7%	-20%	-15%	5µM*
CN(N=O)c1cc(O)ccc1O	1%	?	16µM*	12%	16µM*
COc1cc([C@@H](O)CN)ccc1O	-1%	1%	-3%	5%	10%
CN(C)CCCNc1c2c(nc3ccc(Cl)cc13)CCCC2	1%[11.5 µM]	-3%[11.5 µM]	nt	10%[11.4 µM]	11%[11.4 µM]
COc1ccc2c3c1O[C@@H]1C(=O)CC[C@@]4(O)[C@@H](C2)N(CC2CC2)CC[C@]314	0%	-2%	4%	4%	-5%
CN(C)C1C(=O)C(C(N)=O)=C(O)[C@@]2(O)C(=O)C3=C(O)c4c(O)ccc(Cl)c4[C@](C)(O)C3CC12 (stereo partly specified)	-19%	-9%	10µM*	-7%	-10%
c1ccc2c(CCNC3=NCCC3)c[nH]c2c1	1%	2%	?	2%	13µM*
CN1CC[C@@H]2CN3CCc4cccc(c43)[C@H]2C1	0%	2%	nt	9%	13µM*
COc1ccc2c(c[n+](C)c3c4cc5c(cc4ccc23)OCO5)c1OC	-1%	4%	?	13µM*	?
COc1ccc2c(c1OC)CN1CCc3cc4c(cc3[C@H]1C2)OCO4	-1%[25.7 µM]	0%[25.7 µM]	2%[17.1 µM]	10%[25.6 µM]	6%[25.6 µM]
c1ccc(Nc2ccc(Nc3ccccc3)cc2)cc1	-6%	-2%	nt	13µM*	4µM*
COC(=O)c1c(C)ccc2c(O)c3c(cc12)C(=O)c1c2c(cc(O)c1C3=O)[C@@]1(C)O[C@@](C)(O2)[C@@H](O)[C@H](N(C)C)[C@H]1O	-3%[11.5 µM]	4%[11.5 µM]	nt	-4%[11.4 µM]	?
O=[As](O)(O)c1ccc(Cc2ccc([As](=O)(O)O)cc2)cc1	-5%[11.5 µM]	0%[11.5 µM]	nt	3.2µM*	?
Oc1ccc(Cl)cc1Sc1cc(Cl)ccc1O	-9%	-4%	nt	16µM*	4µM*
Nc1cc(Cl)ccc1O	-10%	-6%	nt	-2%	1.6µM*
